Experimental data as given in PubChem BioAssay (EPA / NIEHS).
Records with an inconclusive call do not appear. The source made the active and inactive calls. How the source made its calls, unless noted: active means hit-call score of the fitted dose curve at least 0.9, where 1 is the maximum; inactive means score below 0.9.

What was measured:
[1] = target: Nuclear respiratory factor 1 (Homo sapiens) (UniProt Q16656); assay: ATG_NRF1_CIS: Attagene CIS-FACTORIAL HepG2 Assay for human Nuclear Respiratory Factor 1 (NRF1) Orphan Gene (AID 2282987); conditions: HepG2 NRF1 cis-element reporter, Attagene multiplex; actives raise or lower the signal
Nuclear respiratory factor 1 (Homo sapiens), sequence (Q16656 whole entry, looked up, the tested form may be a part): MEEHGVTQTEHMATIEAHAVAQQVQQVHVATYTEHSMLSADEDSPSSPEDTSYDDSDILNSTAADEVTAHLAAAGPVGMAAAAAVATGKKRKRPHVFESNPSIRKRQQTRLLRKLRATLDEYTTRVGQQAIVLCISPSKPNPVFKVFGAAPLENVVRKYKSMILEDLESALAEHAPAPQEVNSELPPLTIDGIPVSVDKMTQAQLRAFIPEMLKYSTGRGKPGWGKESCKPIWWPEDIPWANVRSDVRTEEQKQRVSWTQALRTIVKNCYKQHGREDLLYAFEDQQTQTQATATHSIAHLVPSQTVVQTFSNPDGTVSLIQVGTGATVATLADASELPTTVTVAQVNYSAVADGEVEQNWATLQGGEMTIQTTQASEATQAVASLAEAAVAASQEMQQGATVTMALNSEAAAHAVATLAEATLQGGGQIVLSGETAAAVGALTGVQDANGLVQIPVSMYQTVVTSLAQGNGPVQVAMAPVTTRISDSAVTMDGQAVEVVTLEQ
Outline: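 Cells (HepG2, transient MRTU transfection) are exposed to compound for 24 h, then RNA isolated and reporter mRNA amplified and fluorescently labelled. Fragments are separated by capillary electrophoresis; signal change is fitted bidirectionally relative to DMSO.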

[2] = ATG_NFI_CIS: Attagene CIS-FACTORIAL HepG2 Assay for human Nuclear Factor I (NFI) (AID 2282989); conditions: HepG2 cis-regulatory reporter, NFI response element transcription; actives raise or lower the signal
Outline: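 Transient MRTU transfection of HepG2 → 24 h chemical dosing → total RNA, oligo(dT) RT → PCR, 6-FAM primer extension, HpaI cut → capillary electrophoresis. Endpoint fitted bidirectionally relative to DMSO.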

[3] = target: Myc proto-oncogene protein (Homo sapiens) (UniProt P01106); assay: ATG_Myc_CIS: Attagene CIS-FACTORIAL HepG2 Assay for human Myelocytomatosis (Myc) Proto-Oncogene Transcription Factor (AID 2282990); conditions: HepG2, Attagene cis-reporter transcription factor activity; actives raise or lower the signal
Myc proto-oncogene protein (Homo sapiens), sequence (P01106 whole entry, looked up, the tested form may be a part): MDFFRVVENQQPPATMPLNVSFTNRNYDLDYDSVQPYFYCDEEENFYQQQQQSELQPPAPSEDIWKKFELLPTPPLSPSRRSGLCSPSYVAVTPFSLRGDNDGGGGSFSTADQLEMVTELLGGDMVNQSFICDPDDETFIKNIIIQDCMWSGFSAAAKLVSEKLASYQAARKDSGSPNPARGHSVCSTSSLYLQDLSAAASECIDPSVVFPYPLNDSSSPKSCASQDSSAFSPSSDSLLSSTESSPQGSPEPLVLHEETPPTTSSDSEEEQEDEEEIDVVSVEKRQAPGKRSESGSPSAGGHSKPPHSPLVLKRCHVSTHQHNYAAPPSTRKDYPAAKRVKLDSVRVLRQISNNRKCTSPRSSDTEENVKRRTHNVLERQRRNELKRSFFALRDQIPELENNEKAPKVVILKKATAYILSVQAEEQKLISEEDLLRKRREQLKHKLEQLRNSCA
Outline: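 Fluorescence intensity of reporter-specific cDNA fragments, separated by capillary electrophoresis, gives the signal. Transfected HepG2 cells carrying cis-promoter reporter constructs are incubated with compound for 24 h; DMSO serves as baseline.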

[4] = ATG_NF_kB_CIS: Attagene CIS-FACTORIAL HepG2 Assay for human Nuclear Factor Kappa B (NF-kB) (AID 2282991); conditions: HepG2 Attagene cis-factorial NF-kB reporter mRNA; actives raise or lower the signal
Outline: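 Measures mRNA induction of an NF-kB-responsive cis-element reporter in HepG2 cells transfected with multiple reporter units, sampled 24 h post-dosing; quantified by fluorescence after RT-PCR and capillary electrophoresis, fitted for activation or inhibition against DMSO.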

[5] = ATG_NRF2_ARE_CIS: Attagene CIS-FACTORIAL HepG2 Assay for human Nuclear Factor Erythroid 2 Related Factor 2 (NFR2) response to Antioxidant Response Elements (ARE) (AID 2282992); conditions: HepG2 Attagene ARE/NRF2 reporter, transcription factor activity; actives raise or lower the signal;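 on AC50: reporter mRNA level measured by RT-PCR and capillary electrophoresis fluorescence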
Outline: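 Fluorescence intensity of reporter-specific cDNA fragments, separated by capillary electrophoresis, reflects mRNA induction in transfected HepG2 cells at 24 h. Activity is fitted bidirectionally, DMSO serving as baseline.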

[6] = ATG_Oct_MLP_CIS: Attagene CIS-FACTORIAL HepG2 Assay for human Octamer-Binding Transcription Factor (Oct) (AID 2282993); conditions: HepG2 Attagene cis-factorial Oct reporter, mRNA; actives raise or lower the signal
Outline: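 Transient MRTU transfection of HepG2 → 24 h compound treatment → RNA isolation, reverse transcription, PCR → 6-FAM primer extension, HpaI digest → capillary electrophoresis. Activity fitted both directions against DMSO.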

[7] = BSK_3C_TissueFactor: BioMAP Diversity Plus: 3C Assay for Tissue Factor Biomarker Activity (AID 2282997); conditions: BioMAP 3C HUVEC, tissue factor biomarker readout; actives raise or lower the signal
Outline: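 Cells used were primary human umbilical vein endothelial cells. They were dosed with chemical, and after 24 h Tissue Factor was quantified by ELISA. Curves were fitted bidirectionally with DMSO as baseline.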

[8] = BSK_3C_uPAR: BioMAP Diversity Plus: 3C Assay for Urokinase-type plasminogen activator receptor (uPAR) Biomarker Activity (AID 2282998); conditions: BioMAP 3C HUVEC, uPAR biomarker ELISA; actives raise or lower the signal
Outline: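 ELISA readout of uPAR on human vascular endothelium (umbilical vein primary cells), taken 24 h after chemical dosing. Increases and decreases are both fitted relative to DMSO vehicle.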

[9] = BSK_3C_VCAM1: BioMAP Diversity Plus: 3C Assay for Vascular cell adhesion molecule 1 (VCAM1) Biomarker Activity (AID 2282999); conditions: BioMAP 3C HUVEC, VCAM1 ELISA, cytokine-stimulated; actives raise or lower the signal
Outline: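 HUVEC primary cells, 24 h compound exposure; VCAM-1 by ELISA; gain/loss of signal fitted bidirectionally vs DMSO baseline.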

[10] = target: human Peroxisome Proliferator-activated Receptor alpha (PPARa), PPARA (gene 5465) (UniProt Q07869); assay: ATG_PPARa_TRANS: Attagene TRANS-FACTORIAL HepG2 Assay for human Peroxisome Proliferator-activated Receptor alpha (PPARa) (AID 2283001; active means hit-call score of the fitted dose curve at least 0.9, where 1 is the maximum)
human Peroxisome Proliferator-activated Receptor alpha (PPARa), PPARA (gene 5465), sequence (Q07869 whole entry, looked up, the tested form may be a part): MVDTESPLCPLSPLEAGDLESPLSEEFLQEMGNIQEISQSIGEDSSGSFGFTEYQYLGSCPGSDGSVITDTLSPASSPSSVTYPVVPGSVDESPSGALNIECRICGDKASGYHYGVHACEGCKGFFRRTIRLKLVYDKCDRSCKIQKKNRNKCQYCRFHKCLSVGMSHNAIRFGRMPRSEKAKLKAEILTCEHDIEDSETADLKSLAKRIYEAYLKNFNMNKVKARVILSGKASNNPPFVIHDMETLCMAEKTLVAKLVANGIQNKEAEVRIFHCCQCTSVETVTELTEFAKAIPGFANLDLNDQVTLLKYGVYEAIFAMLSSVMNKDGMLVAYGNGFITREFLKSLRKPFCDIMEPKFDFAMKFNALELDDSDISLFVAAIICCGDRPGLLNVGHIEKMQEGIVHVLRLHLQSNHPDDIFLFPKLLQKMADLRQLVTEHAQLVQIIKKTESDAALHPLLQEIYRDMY
Outline: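 Transient HepG2 transfection, GAL4-UAS reporters, NR-Gal4 chimeras; 24 h compound exposure. Readout: reporter transcripts by RT-PCR, 6-FAM primer extension, HpaI digest, capillary electrophoresis. Positive direction vs DMSO baseline.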

[11] = read-out: Intercellular Adhesion Molecule 1 (ICAM1), ICAM1 (gene 3383); assay: BSK_3C_ICAM1: BioMAP Diversity Plus: 3C Assay for Intercellular Adhesion Molecule 1 (ICAM1) Biomarker Activity (AID 2283003); conditions: primary human endothelial cells (HUVEC); actives raise or lower the signal
Outline: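 ELISA read-out of ICAM-1; HUVEC (primary human), 3C system, 24 h post-dosing; bidirectional fit vs DMSO baseline.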

[12] = target: Retinoic acid receptor alpha (Homo sapiens) (UniProt P10276); assay: ATG_RARa_TRANS: Attagene TRANS-FACTORIAL HepG2 Assay for human Retinoic Acid Receptor alpha (RARa) (AID 2283005; active means hit-call score of the fitted dose curve at least 0.9, where 1 is the maximum;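 on AC50: potency for increased reporter signal meaning RARa activation over DMSO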)
Retinoic acid receptor alpha (Homo sapiens), sequence (P10276 whole entry, looked up, the tested form may be a part): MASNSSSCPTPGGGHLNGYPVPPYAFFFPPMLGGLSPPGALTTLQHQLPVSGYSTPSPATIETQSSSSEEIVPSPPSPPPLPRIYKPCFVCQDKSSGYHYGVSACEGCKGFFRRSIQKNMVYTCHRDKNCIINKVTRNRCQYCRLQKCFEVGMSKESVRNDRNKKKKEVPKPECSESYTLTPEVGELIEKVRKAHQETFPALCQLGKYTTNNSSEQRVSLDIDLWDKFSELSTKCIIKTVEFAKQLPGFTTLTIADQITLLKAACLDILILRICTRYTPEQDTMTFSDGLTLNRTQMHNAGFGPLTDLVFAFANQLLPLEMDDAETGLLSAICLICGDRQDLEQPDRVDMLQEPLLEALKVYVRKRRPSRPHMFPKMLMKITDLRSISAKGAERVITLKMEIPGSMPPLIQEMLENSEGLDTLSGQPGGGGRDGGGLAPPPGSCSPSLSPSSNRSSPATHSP
Outline: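 HepG2 transiently transfected with multiplex GAL4-UAS reporter units including a human RARa–GAL4 chimera; 24 h compound exposure. Reporter mRNA quantified by RT-PCR, 6-FAM labeling and capillary electrophoresis; gain of signal versus DMSO.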

[13] = BSK_3C_Proliferation: Cell Proliferation Assessment in the BioMAP Diversity Plus: 3C Assay (AID 2283006); conditions: primary human endothelial cells (HUVEC);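 on AC50: potency may reflect either rise or fall in cell number versus DMSO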
Outline: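 HUVEC, sub-confluent; 48 h chemical exposure; 10% TCA fix, 0.1% SRB stain, A560 total protein. Gain or loss of signal fitted both directions vs DMSO control.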

[14] = target: Peroxisome proliferator-activated receptor gamma (Homo sapiens) (UniProt P37231); assay: ATG_PPARg_TRANS: Attagene TRANS-FACTORIAL HepG2 Assay for human Peroxisome Proliferator-activated Receptor-gamma (PPARg) (AID 2283007; active means hit-call score of the fitted dose curve at least 0.9, where 1 is the maximum)
Peroxisome proliferator-activated receptor gamma (Homo sapiens), sequence (P37231 whole entry, looked up, the tested form may be a part): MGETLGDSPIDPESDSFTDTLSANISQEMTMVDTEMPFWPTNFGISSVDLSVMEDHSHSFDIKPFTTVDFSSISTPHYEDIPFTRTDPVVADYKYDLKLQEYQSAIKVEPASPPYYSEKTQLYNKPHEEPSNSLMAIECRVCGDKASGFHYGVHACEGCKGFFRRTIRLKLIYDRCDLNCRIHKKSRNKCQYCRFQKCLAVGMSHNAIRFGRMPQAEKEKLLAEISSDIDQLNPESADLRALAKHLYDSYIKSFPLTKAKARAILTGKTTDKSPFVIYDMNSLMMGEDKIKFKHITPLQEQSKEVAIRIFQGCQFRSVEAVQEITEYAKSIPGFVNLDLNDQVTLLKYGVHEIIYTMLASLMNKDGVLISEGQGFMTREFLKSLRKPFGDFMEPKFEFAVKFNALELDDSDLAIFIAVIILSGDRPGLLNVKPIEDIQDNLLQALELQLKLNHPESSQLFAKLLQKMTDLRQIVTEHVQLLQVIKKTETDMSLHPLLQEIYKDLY
Outline: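 Gain-of-signal endpoint relative to DMSO, derived from reporter mRNA levels quantified by RT-PCR and capillary electrophoresis. Cells were HepG2 transiently expressing a chimeric NR-Gal4 construct with GAL4-UAS reporters, exposed to chemicals for 24 h.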

[15] = target: Nuclear receptor subfamily 1 group I member 2 (Homo sapiens) (UniProt O75469); assay: ATG_PXR_TRANS: Attagene TRANS-FACTORIAL HepG2 Assay for human Pregnane X Receptor (PXR) (AID 2283008; active means hit-call score of the fitted dose curve at least 0.9, where 1 is the maximum)
Nuclear receptor subfamily 1 group I member 2 (Homo sapiens), sequence (O75469 whole entry, looked up, the tested form may be a part): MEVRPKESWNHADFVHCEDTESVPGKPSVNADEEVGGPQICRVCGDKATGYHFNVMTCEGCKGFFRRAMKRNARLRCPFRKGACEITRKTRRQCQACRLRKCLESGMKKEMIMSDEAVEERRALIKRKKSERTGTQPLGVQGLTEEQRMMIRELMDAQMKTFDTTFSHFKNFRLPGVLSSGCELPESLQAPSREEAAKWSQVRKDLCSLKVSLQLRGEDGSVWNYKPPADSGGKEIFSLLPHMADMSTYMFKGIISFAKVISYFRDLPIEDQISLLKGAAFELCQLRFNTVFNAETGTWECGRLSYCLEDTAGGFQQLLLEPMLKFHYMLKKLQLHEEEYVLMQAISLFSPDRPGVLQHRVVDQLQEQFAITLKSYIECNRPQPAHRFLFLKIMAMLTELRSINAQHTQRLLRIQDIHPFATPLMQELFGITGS
Outline: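 Transient HepG2 transfectants carrying multiplexed reporter transcription units; PXR activity read through a Gal4 chimera. 24 h exposure. RT-PCR/CE fluorescence; upward curve fit referenced to DMSO.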

[16] = target: human Retinoic Acid Receptor gamma (RARg), RARG (gene 5916) (UniProt P13631); assay: ATG_RARg_TRANS: Attagene TRANS-FACTORIAL HepG2 Assay for human Retinoic Acid Receptor gamma (RARg) (AID 2283009; active means hit-call score of the fitted dose curve at least 0.9, where 1 is the maximum)
human Retinoic Acid Receptor gamma (RARg), RARG (gene 5916), sequence (P13631 whole entry, looked up, the tested form may be a part): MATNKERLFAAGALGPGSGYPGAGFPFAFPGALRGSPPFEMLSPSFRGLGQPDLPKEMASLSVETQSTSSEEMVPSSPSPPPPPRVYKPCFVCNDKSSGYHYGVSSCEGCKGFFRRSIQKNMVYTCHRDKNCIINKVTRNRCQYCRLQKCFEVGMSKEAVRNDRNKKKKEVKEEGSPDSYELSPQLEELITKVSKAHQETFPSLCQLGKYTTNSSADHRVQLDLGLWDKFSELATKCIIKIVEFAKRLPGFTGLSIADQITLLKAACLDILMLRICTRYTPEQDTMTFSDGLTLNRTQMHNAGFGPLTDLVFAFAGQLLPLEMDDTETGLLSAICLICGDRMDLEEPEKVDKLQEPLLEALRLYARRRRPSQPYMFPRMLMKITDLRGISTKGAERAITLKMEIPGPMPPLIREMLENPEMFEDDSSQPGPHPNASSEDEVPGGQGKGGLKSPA
Outline: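 Readout: reporter transcript levels via RT-PCR, 6-FAM primer-extension labelling, HpaI digestion and capillary electrophoresis. Cells: HepG2 carrying transfected RARg-GAL4 chimera plus UAS reporter set. Dosing 24 h; DMSO negative control.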

[17] = target: Cellular tumor antigen p53 (Homo sapiens) (UniProt P04637); assay: ATG_p53_CIS: Attagene CIS-FACTORIAL HepG2 Assay for human p53 Transcription Factor (AID 2282994); conditions: HepG2 p53 cis-element reporter, Attagene mRNA; actives raise or lower the signal
Cellular tumor antigen p53 (Homo sapiens), sequence (P04637 whole entry, looked up): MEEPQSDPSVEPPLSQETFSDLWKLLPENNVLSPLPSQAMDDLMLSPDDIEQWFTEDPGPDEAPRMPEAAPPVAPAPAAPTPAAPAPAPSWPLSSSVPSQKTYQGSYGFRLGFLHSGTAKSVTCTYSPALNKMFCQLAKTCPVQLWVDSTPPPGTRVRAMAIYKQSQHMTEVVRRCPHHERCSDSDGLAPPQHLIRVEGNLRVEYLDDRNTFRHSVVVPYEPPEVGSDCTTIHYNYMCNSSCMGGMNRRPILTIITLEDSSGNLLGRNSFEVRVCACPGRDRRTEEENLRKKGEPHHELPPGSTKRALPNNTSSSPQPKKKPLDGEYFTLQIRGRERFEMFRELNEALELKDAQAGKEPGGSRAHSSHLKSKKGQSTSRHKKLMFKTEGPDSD
Outline: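 Transiently transfected HepG2 (multiple cis reporter transcription units); exposure 24 h; reporter RNA via RT-PCR, 6-FAM extension, 2 h HpaI digest at 37 C, CE detection; DMSO baseline.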

[18] = BSK_4H_Eotaxin3: BioMAP Diversity Plus: 4H Assay for Eotaxin 3 Biomarker Activity (AID 2283000); conditions: primary human endothelial cells (HUVEC); actives raise or lower the signal
Outline: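 Endothelial primary cells (human umbilical vein) exposed to compound for 24 h. ELISA detection of Eotaxin-3.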

[19] = target: human Peroxisome Proliferator-activated Receptor delta (PPARd), PPARD (gene 5467) (UniProt Q03181); assay: ATG_PPARd_TRANS: Attagene TRANS-FACTORIAL HepG2 Assay for human Peroxisome Proliferator-activated Receptor delta (PPARd) (AID 2283002; active means hit-call score of the fitted dose curve at least 0.9, where 1 is the maximum)
human Peroxisome Proliferator-activated Receptor delta (PPARd), PPARD (gene 5467), sequence (Q03181 whole entry, looked up, the tested form may be a part): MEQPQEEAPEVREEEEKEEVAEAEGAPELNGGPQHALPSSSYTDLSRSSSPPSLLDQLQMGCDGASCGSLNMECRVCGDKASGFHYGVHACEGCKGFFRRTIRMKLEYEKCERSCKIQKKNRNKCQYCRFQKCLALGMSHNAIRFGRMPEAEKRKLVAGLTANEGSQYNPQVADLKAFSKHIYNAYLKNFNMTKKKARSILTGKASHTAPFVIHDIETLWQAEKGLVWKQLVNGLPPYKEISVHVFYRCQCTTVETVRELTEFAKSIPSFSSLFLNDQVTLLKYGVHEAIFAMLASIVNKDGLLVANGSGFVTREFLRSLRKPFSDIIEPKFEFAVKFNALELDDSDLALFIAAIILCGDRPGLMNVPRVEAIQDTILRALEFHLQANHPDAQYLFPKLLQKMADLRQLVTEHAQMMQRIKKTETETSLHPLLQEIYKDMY
Outline: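 Fluorescence from capillary electrophoresis of labelled RT-PCR reporter fragments gives the signal; DMSO sets baseline. Cells: HepG2 transiently carrying GAL4-UAS reporter units plus chimeric nuclear receptor-Gal4 proteins, exposed to chemicals for 24 h.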

[20] = target: human RAR-related Orphan Receptor beta (RORb), RORB (gene 6096) (UniProt Q92753); assay: ATG_RORb_TRANS: Attagene TRANS-FACTORIAL HepG2 Assay for human RAR-related Orphan Receptor beta (RORb) (AID 2283010; active means hit-call score of the fitted dose curve at least 0.9, where 1 is the maximum)
human RAR-related Orphan Receptor beta (RORb), RORB (gene 6096), sequence (Q92753 whole entry, looked up, the tested form may be a part): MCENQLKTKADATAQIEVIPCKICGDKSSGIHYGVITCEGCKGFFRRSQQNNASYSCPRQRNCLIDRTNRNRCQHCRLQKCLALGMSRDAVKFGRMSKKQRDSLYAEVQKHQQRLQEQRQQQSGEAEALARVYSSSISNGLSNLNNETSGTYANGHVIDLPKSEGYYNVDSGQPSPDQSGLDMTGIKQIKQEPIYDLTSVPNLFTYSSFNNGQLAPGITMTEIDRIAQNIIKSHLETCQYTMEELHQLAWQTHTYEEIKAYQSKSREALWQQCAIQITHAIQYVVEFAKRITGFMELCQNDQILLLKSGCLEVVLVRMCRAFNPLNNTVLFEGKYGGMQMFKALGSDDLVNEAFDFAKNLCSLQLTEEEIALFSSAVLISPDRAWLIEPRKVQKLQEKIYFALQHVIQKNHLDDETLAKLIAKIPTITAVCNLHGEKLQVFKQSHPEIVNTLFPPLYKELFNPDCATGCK
Outline: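 HepG2, transient MRTU transfection (GAL4-UAS reporters, exogenous NR-Gal4 chimeras); 24 h compound exposure; total RNA → RT-PCR → 6-FAM primer extension → HpaI digest → CE fluorescence. Positive direction vs DMSO baseline.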

Measured: AC50

CCOc1cc(C(C)(C)C)ccc1C1COC(c2c(F)cccc2F)=N1 (stereo unspecified)
active: [5] 1.62 µM | [6] 0.581 µM | [7] 37 µM | [8] 29.7 µM | [9] 28 µM | [12] 3.63 µM | [13] 14.4 µM
not listed: [17] | [18] | [19] | [20]
inactive: all other assays above

O=P(O)(O)CCCl
not listed: [1] | [20]
inactive: all other assays above

N#CN=C1SCCN1Cc1ccc(Cl)nc1
active: [5] 50 µM
not listed: [16]
inactive: all other assays above

CC1(C)CCC(=Cc2ccc(Cl)cc2)C1(O)Cn1cncn1 (stereo unspecified)
active: [5] 3.91 µM | [6] 13.3 µM | [15] 9.33 µM
not listed: [4] | [10] | [18] | [19] | [20]
inactive: all other assays above

COC(=O)c1c(C(F)F)nc(C(F)(F)F)c(C2=NCCS2)c1CC(C)C
active: [5] 2.14 µM | [6] 9.92 µM | [8] 33.4 µM | [18] 6.71 µM | [13] 36.9 µM | [14] 45.5 µM | [15] 0.431 µM
not listed: [1] | [12] | [16] | [20]
inactive: all other assays above

CCCCC(C#N)(Cn1cncn1)c1ccc(Cl)cc1 (stereo unspecified)
active: [12] 19.7 µM
not listed: [4] | [18] | [19] | [20]
inactive: all other assays above

CCOc1nc(F)cc2nc(S(=O)(=O)Nc3c(Cl)cccc3Cl)nn12
active: [14] 24.6 µM
not listed: [12] | [16] | [20]
inactive: all other assays above

COP(=S)(OC)SCn1nnc2ccccc2c1=O
active: [5] 25.1 µM | [6] 12.8 µM
not listed: [4] | [12] | [16]
inactive: all other assays above

OC(c1ccc(Cl)cc1)(c1ccc(Cl)cc1)C(Cl)(Cl)Cl
active: [7] 25.6 µM | [8] 29.1 µM | [9] 14.1 µM | [18] 29.8 µM | [11] 29 µM | [13] 11.6 µM
not listed: [10] | [16] | [19] | [20]
inactive: all other assays above

Clc1cccc(C(Cl)(Cl)Cl)n1
not listed: [4] | [12] | [16] | [18] | [19] | [20]
inactive: all other assays above

CCNP(=S)(OC)O/C(C)=C/C(=O)OC(C)C (stereo unspecified)
active: [5] 7.44 µM | [12] 22.1 µM | [14] 29.6 µM
not listed: [10] | [19] | [20]
inactive: all other assays above

COc1cc(OC)nc(NC(=O)NS(=O)(=O)c2ncccc2OCC(F)(F)F)n1
not listed: [12] | [16] | [18] | [19]
inactive: all other assays above

CCOc1nc(C(Cl)(Cl)Cl)ns1
active: [5] 22.9 µM | [6] 43.5 µM
not listed: [19]
inactive: all other assays above

COCC(C)N(C(=O)CCl)c1c(C)csc1C (stereo unspecified)
active: [5] 2.31 µM | [14] 3.79 µM
not listed: [12] | [16] | [19] | [20]
inactive: all other assays above

CC(C)Oc1cccc(NC(=O)c2ccccc2C(F)(F)F)c1
active: [5] 6.33 µM | [6] 11.7 µM | [14] 30.9 µM | [15] 23.4 µM
not listed: [18]
inactive: all other assays above
